High-throughput results as filed in PubChem BioAssay.
Marburg entry inh – qHTS for inhibitors of binding or entry into cells for Marburg Virus; actives 1.8% (n = 300,000); Marburg virus pseudotyped entry inhibition, cell reporter; Potency, µM (highest dose often 37.8 µM), for the others: top-dose activity change, negative = inhibition, most hits filed as inhibitors; AID 540276, 2011; calls by dose curve; tested in HEK293 cells; further: potency means the concentration at half of the fitted maximal effect; on the % scale 0 is the no-effect control and ±100 the full control effect
Shiga inhibitor – A qHTS for Small Molecule Inhibitors of Shiga Toxin. Vero cells, Shiga toxin protein synthesis inhibition reporter. inhibition, % at 38.7 µM. actives 9.2% (n = 290,000). AID 2315, 2010; in the data active means inhibition mostly above about 28%, no sharp cut-off; inactive means mostly below about 43%; further: 0% is about no effect
Cycloheximide cs – Cycloheximide Counterscreen for Small Molecule Inhibitors of Shiga Toxin; cell reporter, cycloheximide protein synthesis inhibition counterscreen; max response, %; actives 12% (n = 300,000); in the data active means max response mostly above about 13%, no sharp cut-off; inactive means mostly below about 14%; further: read at 38.3 µM for the half of the compounds with a filed dose; 0% is about no effect
Lassa entry inh – qHTS for Inhibitors of binding or entry into cells for Lassa Virus. Lassa virus pseudotype entry inhibition, cell reporter. Potency, µM (highest dose often 37.9 µM), for the others: at the highest dose activity change, negative = inhibition, actives largely listed as inhibitors. actives 1.2% (n = 300,000). AID 540256, 2011; calls by dose curve; tested in HEK293 cells; further: potency means the concentration at half of the fitted maximal effect; on the % scale 0 is the no-effect control and ±100 the full control effect; nearly all actives have a fitted effect of over 50% in size
An asterisk follows results filed as active; ? = inconclusive; . = no result given; [ ] = dose if it differs, or a comment. Compounds with a hit are over-represented: about 12% of the library has one in this group of screens.

SMILES	Marburg entry inh	Shiga inhibitor	Cycloheximide cs	Lassa entry inh
O=C(/C=C/c1ccccc1)NCCOc1ccccc1	11%	77*	39*	17%
CCOc1ccccc1-c1nnc2n1N=C(c1ccc(OC)cc1)CS2	.	-5	-10	.
Clc1ccc(-c2nnn(Cc3nc4ccccc4s3)n2)cc1	-1%	96*	25*	22%
Cc1ccc(C)n1-c1nnc(N2CCCC(C(=O)NCc3cccc(Cl)c3)C2)s1 (stereo not given)	?	.	.	-10%[46.1 µM]
CC(C(=O)Nc1ccc(Cl)cc1Cl)N1C(=O)NC2(CCCC2)C1=O (stereo not given)	?	28	0	5%[46.1 µM]
CC(C)(CN1CCN(C(c2ccccc2)c2ccccc2)CC1)NS(=O)(=O)c1ccccc1	?	12	-1	?
Cc1ccc(NC(=O)COC(=O)c2ccn(C)n2)cc1	14%	19	20*	?
CN(C)CC/C=C1/c2ccccc2CS(=O)(=O)c2ccccc21	-2%[46.1 µM]	.	.	26%[46.1 µM]
COc1cccc(Nc2n[nH]c(=S)s2)c1	?	-11	-7	7%
O=C(Nc1ccccc1)Nc1ccccc1Br	-22%	117*	68*	?
O=S(=O)(CS(=O)(=O)Oc1ccccc1)Oc1ccccc1	-1%	.	.	15%
Cc1cccc(C)c1NC(=O)N1CCC(C(N)=O)(N2CCCCC2)CC1	-24%[46.1 µM]	.	.	4%[46.1 µM]
COc1ccc(Nc2cc(C(=O)NCCCN(C)Cc3ccccc3)c3ccccc3n2)cc1OC	.	.	.	2%[46.1 µM]
COc1ccccc1OCc1cc(C(=O)N2CCCC(OCc3cccnc3)C2)no1 (stereo not given)	10%[46.1 µM]	96*	58*	-4%[46.1 µM]
NC(=O)Cc1ccc(C(=O)c2ccc(Cl)cc2Cl)s1	15%[46.1 µM]	48*	23*	13%[46.1 µM]
CN(C)/C=C1\Oc2ccc3ccccc3c2C1=O	?	116*	34*	?
NNC(=O)CN1CCCc2ccccc21	?	92*	69*	11%
Nc1nc(NC(=O)c2ccc(Cl)cc2)nn1-c1ccccc1	?	33	17*	6%
Cc1cccc(NCc2ccc([N+](=O)[O-])s2)c1	-5%	15	7	-10%
COc1cc(NC(=O)c2[nH]c(C)c(C(C)=O)c2C)cc(OC)c1OC	6%[46.1 µM]	-3	-3	-10%[46.1 µM]
O=C(N/N=C/c1ccncc1)c1ccc2c(c1)OCO2	7%[46.1 µM]	76*	24*	6%
O=C(CSCc1ccccc1)N=Nc1c(O)[nH]c2ccccc12	?	11	27*	?
COc1cc(-c2nnc(SCC(=O)N(C)C3CCCCC3)o2)cc(OC)c1OC	-4%[46.1 µM]	.	.	0%[46.1 µM]
O=c1c2ccccc2nnn1COc1cccc(Cl)c1	.	124*	55*	.
O=C(NNC(=O)c1ccc([N+](=O)[O-])cc1)c1ccncc1	?	-12	1	19%
SMILES	Marburg entry inh	Shiga inhibitor	Cycloheximide cs	Lassa entry inh
O=c1c(Cl)c(Cl)cnn1Cc1nnc(-c2ccc(Cl)cc2)o1	?	63	50*	?
Cc1[nH]n(-c2ccccc2)c(=O)c1N=Nc1ccc(F)cc1	?	31	13*	5%[46.1 µM]
N#CCC(=O)Nc1ccc(C(=O)Nc2cccc(S(N)(=O)=O)c2)cc1	-8%[46.1 µM]	-4	-3	7%
COc1ccc(C)cc1NS(=O)(=O)c1ccc(NC(=O)CN(c2cc([N+](=O)[O-])ccc2C)S(C)(=O)=O)cc1	3.7µM*	12	4	?
COc1ccc(-c2cc(C(=O)NC(Cc3cc4ccccc4[nH]3)C(=O)O)c(C)o2)cc1OC (stereo not given)	3%[46.1 µM]	49*	33*	19%
Clc1cccc(CNc2nc(-c3cccnc3)nc3ccccc23)c1	-29%[46.1 µM]	-4	-5	-28%
COc1ccc(C2CC(c3ccccc3OC(C)=O)=NN2C(C)=O)cc1 (stereo not given)	.	49*	30*	.
Cc1cc(C(=O)N/N=C/c2cccnc2)c(C)o1	13%	8	16*	5%
Nc1ccccc1SCC(=O)Nc1ccc2c(c1)OCCO2	?	87*	37*	?
CC1CCCN(C(=O)c2cn(-c3ccccc3)nc2-c2cccnc2)C1 (stereo not given)	20%	.	.	-24%
CN(C)c1ccc(C(=O)/C=C/c2ccco2)cc1	?	112*	50*	?
O=S(=O)(N1CCCCCC1)N1CCN(S(=O)(=O)N2CCCCC2)CC1	1%	-8	6	4%
NNC(=O)c1sc(-c2ccccc2)cc1N	9%[46.1 µM]	50*	19*	.
CC(=O)Nc1ccc(NC(=O)CSc2nnc3ccc(-c4cccnc4)nn23)cc1	23%[46.1 µM]	.	.	5%
CCOC(=O)C(C)On1c(-c2ccc(Cl)cc2)nc2ccc([N+](=O)[O-])cc21 (stereo not given)	?	129	33	-27%
O=C(Nc1ccc(O)cc1)c1cccc(Oc2ccc([N+](=O)[O-])cc2)c1	?	15	2	?
N#CCCN(C(=O)COC(=O)c1cc2ccccc2oc1=O)c1ccccc1	?	.	.	0%
